{"source": "PubChem BioAssay AID777", "about": "(Sanford-Burnham Center for Chemical Genomics, 2007)", "note": "In all, about 96,000 compounds went through this assay and about 19,000 (20%) were called active.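 How the source made its calls: active means blocking of liver enzyme CYP2C9 beyond about 50% at 5 µM (limit read from the data); inactive means the rest.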 Only a sample is shown."}
{"target": "Cytochrome P450 2C9 (Homo sapiens) (UniProt P11712)", "sequence (P11712 whole entry, looked up)": "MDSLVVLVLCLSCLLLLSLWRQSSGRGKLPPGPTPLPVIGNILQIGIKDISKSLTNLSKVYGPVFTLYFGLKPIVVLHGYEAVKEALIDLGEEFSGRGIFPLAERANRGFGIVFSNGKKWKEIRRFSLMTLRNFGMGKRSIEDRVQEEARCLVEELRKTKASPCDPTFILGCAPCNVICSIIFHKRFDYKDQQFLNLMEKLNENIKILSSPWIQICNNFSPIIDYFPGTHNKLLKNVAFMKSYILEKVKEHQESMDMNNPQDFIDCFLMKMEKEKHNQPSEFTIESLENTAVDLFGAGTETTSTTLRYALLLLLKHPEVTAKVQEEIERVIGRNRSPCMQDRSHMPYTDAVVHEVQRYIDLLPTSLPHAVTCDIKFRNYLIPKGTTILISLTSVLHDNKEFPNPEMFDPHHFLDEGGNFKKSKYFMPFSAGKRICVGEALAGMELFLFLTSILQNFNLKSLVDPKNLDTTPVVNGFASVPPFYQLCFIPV", "test": "blockers of cytochrome P450 2C9 activity – biochemical, luminescence, ADME assay, primary screen (AID 777)", "conditions": "CYP2C9 Supersomes, luciferin-H conversion, at 5 µM, hits give high values"}
{"smiles": "O=C(Nc1ccc(-c2nnc(-c3ccccc3)o2)cc1)C1CCCO1", "note": "(stereo unspecified)", "inhibition": "-11.1% (inactive)"}
{"smiles": "Cc1ccc(-c2nnc(SC(C)C#N)n2N)cc1", "note": "(stereo unspecified)", "inhibition": "1.1% (inactive)"}
{"smiles": "C=CCSc1nc2ccccc2[nH]1", "inhibition": "-21% (inactive)"}
{"smiles": "CCN(CC)C(=O)CSC1c2ccccc2C(=O)N1c1ccccc1", "note": "(stereo unspecified)", "inhibition": "-6.2% (inactive)"}
{"smiles": "CCCC(=O)N1c2ccccc2NC2=C(C(=O)CCC2)C1c1ccc(F)cc1", "note": "(stereo unspecified)", "inhibition": "8.5% (inactive)"}
{"smiles": "O=S(=O)(NCc1cccnc1)c1ccc(Br)s1", "inhibition": "14.7% (inactive)"}
{"smiles": "COc1ccc(-c2cc(C(F)(F)F)nc(S(C)(=O)=O)n2)cc1OC", "inhibition": "4.2% (inactive)"}
{"smiles": "CCC(=O)Oc1cccc(C(=O)Nc2ccc(-c3nnc(-c4ccco4)o3)cc2)c1", "inhibition": "53.3% (active)"}
{"smiles": "COc1ccc(C2C(C#N)=C(N)Oc3n[nH]c(C)c32)cc1CN1CCN(c2ccc(F)cc2)CC1", "note": "(stereo unspecified)", "inhibition": "28% (inactive)"}
{"smiles": "CC(=NC1CCN(Cc2ccccc2)CC1)c1c(O)[nH]c(=O)[nH]c1=O", "inhibition": "-1.3% (inactive)"}
{"smiles": "COc1ccc(C(=O)Nc2ccc(S(=O)(=O)Nc3onc(C)c3C)cc2)cc1OC", "inhibition": "1.2% (inactive)"}
{"smiles": "Cc1nn(Cc2ccc(F)cc2)c(C)c1NC(=O)c1noc2c1CCc1ccccc1-2", "inhibition": "-1.9% (inactive)"}
{"smiles": "CCCCCCc1cc2cc(-c3nnc(-c4ccccc4)o3)c(=O)oc2cc1O", "inhibition": "90.8% (active)"}
{"smiles": "Nc1nc(Br)c2ccccc2c1-c1ccc(F)cc1", "inhibition": "2.2% (inactive)"}
{"smiles": "O=C1OC(c2ccc(Cl)cc2)=N/C1=C\\c1cccnc1", "inhibition": "18.2% (inactive)"}
{"smiles": "CCOC(=O)N1CCN(S(=O)(=O)c2cc3c(cc2C)NC(=O)CO3)CC1", "inhibition": "-21.5% (inactive)"}
{"smiles": "CCN(CC)c1ccc(C2C3CCCCC3(O)CCN2CC(=O)Nc2ccccc2)cc1", "note": "(stereo unspecified)", "inhibition": "1.4% (inactive)"}
{"smiles": "CCC(C)(C)n1nnnc1C(c1cccs1)N1CCN(c2nc3ccccc3s2)CC1", "note": "(stereo unspecified)", "inhibition": "71% (active)"}
{"smiles": "NC(=O)c1ccsc1NC(=O)c1ccco1", "inhibition": "61.4% (active)"}
{"smiles": "Cc1ccccc1NC(=O)NCc1ccco1", "inhibition": "-34.3% (inactive)"}
{"smiles": "CCn1c(COc2ccccc2)nnc1SCC(=O)Nc1ccc2c(c1)OCCO2", "inhibition": "6.8% (inactive)"}
{"smiles": "CCc1nn(-c2cc(Oc3cccc4ccccc34)nc(-c3ccccc3)n2)c(N)c1C#N", "inhibition": "20% (inactive)"}
{"smiles": "Cc1ccc(S(=O)(=O)N(CC(=O)NCCSC2CCCCC2)c2ccccc2F)cc1", "inhibition": "-9.7% (inactive)"}
{"smiles": "COc1ccc(C(c2nnnn2C2CCCCC2)N2CCN(c3ccccc3F)CC2)cc1", "note": "(stereo unspecified)", "inhibition": "73.7% (active)"}
{"smiles": "CCOC(=O)CSc1nnc(NC(=O)c2cccc(S(=O)(=O)N3CCCC3)c2)s1", "inhibition": "14.4% (inactive)"}
{"smiles": "CCOc1cc(N2CCOCC2)c(OCC)cc1NC(=O)COC(=O)[C@H](Cc1c[nH]c2ccccc12)NC(C)=O", "inhibition": "45.8% (inactive)"}
{"smiles": "COc1cc(CC(=O)NCc2cccs2)cc(OC)c1OC", "inhibition": "-31% (inactive)"}
{"smiles": "CCN(CC)S(=O)(=O)c1cc([N+](=O)[O-])ccc1NNC(=O)Nc1ccccc1", "inhibition": "25.7% (inactive)"}
{"smiles": "Cc1ccc(C(=O)OCC(=O)NCc2ccc3c(c2)OCO3)s1", "inhibition": "81.5% (active)"}
{"smiles": "O=C(O)C1CCN(C(=O)OCc2ccccc2)CC1", "inhibition": "5.6% (inactive)"}
{"smiles": "O=C1c2cccc3cc(Br)cc(c23)C(=O)N1Nc1ccccc1", "inhibition": "-74% (inactive)"}
{"smiles": "COc1cccc(-n2c(Cc3cc(=O)[nH]c(=O)[nH]3)nnc2SCC(=O)Nc2ccccc2)c1", "inhibition": "-48.2% (inactive)"}
{"smiles": "Nc1nonc1C(=O)NCCc1ccccc1", "inhibition": "-8.7% (inactive)"}
{"smiles": "CCC(C)(NC(=O)c1ccccn1)C(=O)NC1CCCCC1", "note": "(stereo unspecified)", "inhibition": "12.3% (inactive)"}
{"smiles": "Cc1cc2ccccc2n2c(SCC(=O)N3CCN(C(=O)c4ccco4)CC3)nnc12", "inhibition": "-4.3% (inactive)"}
{"smiles": "O=C(Nc1cc(N2CCOCC2)ncn1)NC1(C(F)(F)F)Oc2ccc(Cl)cc2O1", "note": "(stereo unspecified)", "inhibition": "21.6% (inactive)"}
{"smiles": "CC(=O)c1cc2c(cc1N)OCO2", "inhibition": "3.4% (inactive)"}
{"smiles": "CCn1cc(C(=O)N2CCN(C3CCCCC3)CC2)c2cc(OC)c(OC)cc2c1=O", "inhibition": "19% (inactive)"}
{"smiles": "O=S(=O)(NCCNS(=O)(=O)c1ccccc1)c1ccccc1", "inhibition": "34.1% (inactive)"}
{"smiles": "O=C(CNS(=O)(=O)c1ccc(Br)s1)N1CCN(C(=O)c2ccco2)CC1", "inhibition": "31.1% (inactive)"}
{"smiles": "O=C(Oc1ccc(-c2nc(-c3ccccn3)no2)cc1)c1ccccc1", "inhibition": "87.2% (active)"}
{"smiles": "CCN(CC)Cc1c(C(=O)OC)nnn1-c1nonc1N", "inhibition": "-22.1% (inactive)"}
{"smiles": "c1cc(-n2cnnn2)ccc1NC1=NCCC1", "inhibition": "-26.8% (inactive)"}
{"smiles": "COc1cc(C(=O)NC(=S)NCc2ccco2)cc(OC)c1OC", "inhibition": "18.9% (inactive)"}
{"smiles": "CCOc1ccc2nc(NC(=O)CSc3nc4c(c(=O)n(C)c(=O)n4C)n3CC)sc2c1", "inhibition": "52.2% (active)"}
{"smiles": "CN(Cc1nc2ccccc2c(=O)[nH]1)Cc1cc(=O)oc2ccc3ccccc3c12", "inhibition": "34.3% (inactive)"}
{"smiles": "CC(=O)Cc1nsc(NC(=O)c2ccc(COc3ccc(C)cc3)o2)n1", "inhibition": "64.4% (active)"}
{"smiles": "N=c1oc2ccccc2cc1C(=O)N/N=C/c1ccccc1", "inhibition": "27.9% (inactive)"}
{"smiles": "CCN(CC)C(=O)CSc1nnc(-c2cnccn2)n1-c1ccc(C)cc1", "inhibition": "8.8% (inactive)"}
{"smiles": "Cc1nc(SC(C)C)[nH]c(=O)c1Cc1ccccc1", "inhibition": "26% (inactive)"}
{"smiles": "CCOc1ccccc1N(CC(=O)Nc1ccccc1C(=O)OC)S(C)(=O)=O", "inhibition": "6.7% (inactive)"}
{"smiles": "COC(=O)c1ccc(NC(=O)CSc2nnc(-c3ccncc3)n2C)cc1", "inhibition": "57.2% (active)"}
{"smiles": "CCCc1nnc(NC(=O)c2cc(OC)cc(OC)c2)s1", "inhibition": "21.7% (inactive)"}
{"smiles": "Cc1nonc1OCCn1nnnc1N", "inhibition": "6.3% (inactive)"}
{"smiles": "CCOc1ccccc1C1C(C(=O)OC)=CN(C)C=C1C(=O)OC", "inhibition": "39.1% (inactive)"}
{"smiles": "CC(C)c1nnc(NC(=O)C2CCCN2S(=O)(=O)c2ccc(Cl)cc2)s1", "note": "(stereo unspecified)", "inhibition": "86.2% (active)"}
{"smiles": "CCn1c(SCCC(C)C)nnc1-c1c[nH]c2ccccc12", "inhibition": "1.7% (inactive)"}
{"smiles": "O=C(CN1C(=O)CC(c2ccccc2)=Nc2ccccc21)NC1CCCCC1", "inhibition": "52.3% (active)"}
{"smiles": "O=C(Nc1ccc2sc3ccccc3c(=O)c2c1)c1ccccc1Cl", "inhibition": "-9% (inactive)"}
{"smiles": "CC(=O)OCc1cc(=O)n(C)c(=O)n1C", "inhibition": "-5.9% (inactive)"}
{"smiles": "O=C(Nc1ccccc1)OCc1cn(-c2ccc(Cl)cc2)nn1", "inhibition": "41.6% (inactive)"}
{"smiles": "CC1CCc2c(c3ccccc3[nH]c2=O)O1", "note": "(stereo unspecified)", "inhibition": "35% (inactive)"}
{"smiles": "O=C(c1ccccn1)c1ncc(C(F)(F)F)cc1Cl", "inhibition": "11.2% (inactive)"}
{"smiles": "Cc1ccc2c(CSc3nncs3)cc(=O)oc2c1", "inhibition": "67% (active)"}
{"smiles": "Cc1nc(-c2ccccc2)sc1C(=O)/C=C/c1ccccc1", "inhibition": "15.9% (inactive)"}
{"smiles": "O=C(CC1OC(=O)c2ccccc21)NC1CCCCC1", "note": "(stereo unspecified)", "inhibition": "-99.1% (inactive)"}
{"smiles": "COCCCn1c(Cc2csc(Nc3cccc(Cl)c3)n2)nnc1SCC(=O)OC1CCCCC1", "inhibition": "44.3% (inactive)"}
{"smiles": "CCn1c(=O)c(=O)n(CC)c2cc(S(=O)(=O)N3CCc4ccccc43)ccc21", "inhibition": "96.5% (active)"}
{"smiles": "CCCC(=O)Nc1ccc(Cl)c(NC(=O)c2ccc(Br)o2)c1", "inhibition": "16.1% (inactive)"}
{"smiles": "COc1cc(OC)nc(NC(=O)CCl)n1", "inhibition": "-14.2% (inactive)"}
{"smiles": "O=C1CCCC(O)=C1C=NCCc1ccccc1", "inhibition": "6.6% (inactive)"}
{"smiles": "Cc1ccccc1C(=O)N1CCC(C(=O)Nc2ccc(S(=O)(=O)N(C)C(C)C)cc2)CC1", "inhibition": "61.2% (active)"}
{"smiles": "CCCc1[nH]nc2c1C(c1ccc(Br)s1)C(C#N)=C(N)O2", "note": "(stereo unspecified)", "inhibition": "33% (inactive)"}
{"smiles": "O=C(Nc1ccccc1N1CCN(C(=O)c2ccccc2)CC1)c1ccc2c(c1)OCO2", "inhibition": "83.3% (active)"}
{"smiles": "Cn1sc(NC(=O)c2ccccc2)nc1=O", "inhibition": "19.9% (inactive)"}
{"smiles": "CCN(CC)c1ccc(NC(=O)c2ccc(Cl)nc2)cc1", "inhibition": "-69.8% (inactive)"}
{"smiles": "Cc1cc(C)cc(OCC(=O)NNC(=O)c2cc3ccccc3oc2=O)c1", "inhibition": "-15.8% (inactive)"}
{"smiles": "O=C(Nc1ccc(Cl)cn1)c1cnn2cccnc12", "inhibition": "11.4% (inactive)"}
{"smiles": "CCC1(CC)Cc2ccccc2-c2nc3ccccc3c(=O)n21", "inhibition": "19.3% (inactive)"}
{"smiles": "CCCN1Cc2cccc(C(=O)Nc3ccc(S(=O)(=O)N4CCCCCC4)cc3)c2C1=O", "inhibition": "38% (inactive)"}
{"smiles": "C/C(CC(O)(/C=N/O)c1ccccc1)=N\\O", "note": "(stereo unspecified)", "inhibition": "-33% (inactive)"}
{"smiles": "Cc1ccc(Cn2ccc(NC(=O)C3C4CCC(C4)C3C(=O)O)n2)cc1", "note": "(stereo unspecified)", "inhibition": "13% (inactive)"}
{"smiles": "O=C(c1ccc(=O)[nH]c1)N(Cc1ccco1)C1(C(=O)NC2CCCCC2)CCCCC1", "inhibition": "-8.6% (inactive)"}
{"smiles": "O=C(CN1CCN(c2ccccc2F)CC1)c1ccc2c(c1)OCO2", "inhibition": "74.2% (active)"}
{"smiles": "COc1ccc(C)c(Cn2c(-c3nonc3N)nc3ccccc32)c1", "inhibition": "51.8% (active)"}
{"smiles": "COC(=O)c1ccc(NCC(=O)c2ccccc2)cc1", "inhibition": "48.7% (inactive)"}
{"smiles": "c1ccc2[nH]c(-c3nc4ccccc4[nH]3)nc2c1", "inhibition": "16.1% (inactive)"}
{"smiles": "CC(=O)c1ccc2c(ccc3ccccc32)c1", "inhibition": "40.7% (inactive)"}
{"smiles": "N/C(=N\\OC(=O)Nc1ccc(Cl)c(Cl)c1)c1ncc(C(F)(F)F)cc1Cl", "inhibition": "-6.7% (inactive)"}
{"smiles": "Cn1c(CNC(=O)C(C)(C)C)nc2ccccc21", "inhibition": "-13.1% (inactive)"}
{"smiles": "CC1=CC(C)(C)NC(=S)N1c1ccccc1", "inhibition": "13.8% (inactive)"}
{"smiles": "COc1ccc(S(=O)(=O)Nc2ccc(S(=O)(=O)N3CCCCC3)cc2)cc1OC", "inhibition": "93.3% (active)"}
{"smiles": "CCn1c(/C=C/c2ccc([N+](=O)[O-])o2)nc2ccccc2c1=O", "inhibition": "-18% (inactive)"}
{"smiles": "CC(=O)c1nn(-c2cccc(Br)c2)cc1C(=O)c1cccc2ccccc12", "inhibition": "-72% (inactive)"}
{"smiles": "CCC1=C/C(=C\\c2ccc3c(c2)OCO3)C(=O)S1", "inhibition": "16.7% (inactive)"}
{"smiles": "COc1ccc2[nH]cc(/C=C(/C#N)S(=O)(=O)c3ccccc3)c2c1", "inhibition": "95.4% (active)"}
{"smiles": "Cc1ccc(/C=N/NC(=O)C(NC(=O)c2ccccc2)c2n[nH]c(=O)c3ccccc23)cc1", "note": "(stereo unspecified)", "inhibition": "56.5% (active)"}
{"smiles": "O=C(CC(NS(=O)(=O)c1ccc(Cl)cc1)c1ccco1)NC1CCCC1", "note": "(stereo unspecified)", "inhibition": "18.5% (inactive)"}
{"smiles": "COC(=O)CCSc1nccn1Cc1ccccc1", "inhibition": "10.8% (inactive)"}
{"smiles": "CCN(CC)CCn1c2ccc(Cl)cc2c2nc(C)sc21", "inhibition": "46.4% (inactive)"}
{"smiles": "C=CCn1c(=N)n(CC(O)COc2ccc(OC)cc2)c2ccccc21", "note": "(stereo unspecified)", "inhibition": "-0.2% (inactive)"}
